The nature of assay [1]: viability loss with induced miR-34 in A549 – imaging, A549 dox-inducible miR-34, nuclei and caspase counts, primary screen (AID 1347080;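 active = compounds whose cell count with miR-34 switched on is under 0.7 times the count with it off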). As to conditions: A549 miR-34 inducible, Hoechst nuclei count, 48 h.
A short description of assay [2]: MELAS cybrid and Rieske KO viability enhancers – cell-based, MELAS cybrids, Rieske KO mouse fibroblasts, CellTiter-Glo, primary screen (AID 1508586;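 active = mean z-score across replicates of 1.96 or higher in either the MELAS or the Rieske mutant cell line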;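 note: z relative to plate mean and SD of compound and empty wells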). The following applies: low glucose. Background: Cellular ATP, detected with luciferase, serves as a proxy for viable cell number.
A short description of assay [3]: galactose survival enhancers in mitochondrial complex I cybrids – cell-based, galactose medium, ATP luminescence, primary screen (AID 1645843;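 active = z-score of at least 1.8 in each of two replicates, scored against plate mean and spread of sample wells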;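 note: positive z means more ATP and so rescue of galactose-driven cybrid death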). As to conditions: complex I mutant cybrid cells, 72 h, stronger effect = higher value.
In a further assay the test system is F380Y. Briefly: BK channel mutant inhibitors and activators – cell-based, U2OS BacMam, thallium flux, beta subunits, selectivity assay, profiling panel (AID 1259406).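 Note: initial slope of Thallos dye fluorescence rise after thallium is added; log ratio against the mean of 0.3% DMSO vehicle wells on the same plate.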 The following applies: U2OS BacMam BK variants, at 30 µM.
A further assay concerns F380Y/beta1. Described as above. As to conditions: U2OS BacMam BK variants, at 30 µM.
For another assay, the system named is F380Y/beta2Delta. Described as above. As to conditions: U2OS BacMam BK variants, at 30 µM.
A further assay deals with F380Y/beta4. Described as above. As to conditions: U2OS BacMam BK variants, at 30 µM.
Assay [4] has as its target Calcium-activated potassium channel subunit alpha-1 (Homo sapiens) + Leucine-rich repeat-containing protein 26 (Homo sapiens) (UniProt Q12791+Q2I0M4). The description is as above. As to conditions: U2OS BacMam BK variants, F380Y/Slo1WT/gamma1, at 30 µM.
For a further assay, the system named is R275C. The description is as above. As to conditions: U2OS BacMam BK variants, at 30 µM.
The next assay has as its system R275C/beta1. The description is as above. As to conditions: U2OS BacMam BK variants, at 30 µM.
A further assay has as its system R275C/beta2Delta. The description is as above. The following applies: U2OS BacMam BK variants, at 30 µM.
A further assay relates to R275C/beta4. Described as above. As to conditions: U2OS BacMam BK variants, at 30 µM.
For another assay, the system named is R275C/Slo1WT/beta2. The description is as above. The following applies: U2OS BacMam BK variants, at 30 µM.
Assay [5] in a line: P. berghei load reduction in hepatocytes – cell-based, HepG2, luciferase luminescence, HepG2 viability, primary screen (AID 624349; in the data active = parasite load remaining mostly below about 12%, no sharp cut-off; inactive = mostly above about 10%;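 note: 100% = mean of DMSO negative control wells on the same plate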). The following applies: P. berghei liver stage in HepG2, luciferase luminescence, concentration not given here; parasite load remaining: stronger effect = lower value; viability: measured here: HepG2 viability without parasites.
A short description of assay [6]: signal quenchers or enhancers, Cy5 substrate/SSB – biochemical, NIH Clinical Collection, E. coli SSB, artefact control for HCV NS3 helicase inhibitor project (AID 743268; call rule not given here). The following applies: Cy5-oligo bound E. coli SSB, fluorescence interference.
The subject of assay [7] is Hepatitis C virus NS3 helicase. The experiment in a line: blockers of NS3h binding to DNA – biochemical, fluorescence polarization, NIH Clinical Collection, primary screen (AID 743270; call rule not given here). As to conditions: NS3 helicase binding to Cy5-dT15 DNA, stronger effect = higher value, concentration not given here. In general terms: In fluorescence polarisation assays a small probe gives low polarisation when free and higher when bound to something large.

Assay [8] addresses Single-stranded DNA-binding protein (Escherichia coli (strain K12)) (UniProt P0AGE0). Briefly: SSB-ssDNA binding inhibitors – biochemical, fluorescence polarization, NIH Clinical Collection, counter-screen for HCV NS3 helicase inhibitor project (AID 743271; in the data active = inhibition above about 28%). As to conditions: E. coli SSB-DNA binding, stronger effect = higher value, concentration not given here.
Assay [9] is described as follows: compounds distorting NS3 helicase fluorescence signal – biochemical, NIH Clinical Collection, artefact control for HCV NS3 helicase inhibitor project (AID 743272; call rule not given here;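 note: HCV NS3 helicase with a Cy5 labelled single stranded DNA probe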). As to conditions: fluorescence interference counterscreen, HCV NS3 helicase assay; stronger effect = lower value. For orientation: A counterscreen serves to expose hits that act by an unwanted route or on another target.

Assay [10] concerns Neuropilin-2 / VEGF-C interaction (human). Briefly: small molecules blocking Neuropilin-2/VEGF-C interaction – biochemical, microplate binding format, z-score (AID 743281; call rule not given here). As to conditions: microplate NRP2/VEGF-C binding assay; stronger effect = lower value.
A short description of assay [11]: modulation of C. elegans fzo-1 (AID 1259413; call rule not given here;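 note: fzo-1 mutant C. elegans worms in liquid wells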). As to conditions: C. elegans fzo-1 modulator screen, mean read-out; stronger effect = higher value.
[12] abbreviates: stronger effect = lower value, cell number ratio, induced over uninduced.
Where [13] appears, read: measured here: relative caspase fold change +Dox/-Dox.
Setting [14] is: measured here: total cells with miR-34 induction, stronger effect = lower value.
Where [15] appears, read: measured here: total cells without miR-34 induction.
The mark [16] stands for this setting: MELAS cybrid survival, CellTiter-Glo 48 h, stronger effect = higher value.
[17] abbreviates: Rieske KO mouse fibroblast survival, CellTiter-Glo 72 h.

The structures appear in SMILES notation. “And” between values parts separate entries of the source, which are not always exact repeats. Identical values can stand only once. The source made the active and inactive calls.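 Rule for the calls, unless noted: active = thallium flux through the channel raised or lowered by more than 3 SD from vehicle-only wells, actives on both sides; inactive = the rest.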

Calcium-activated potassium channel subunit alpha-1 (Homo sapiens) + Leucine-rich repeat-containing protein 26 (Homo sapiens), sequence (Q2I0M4 whole entry, looked up, one chain of several): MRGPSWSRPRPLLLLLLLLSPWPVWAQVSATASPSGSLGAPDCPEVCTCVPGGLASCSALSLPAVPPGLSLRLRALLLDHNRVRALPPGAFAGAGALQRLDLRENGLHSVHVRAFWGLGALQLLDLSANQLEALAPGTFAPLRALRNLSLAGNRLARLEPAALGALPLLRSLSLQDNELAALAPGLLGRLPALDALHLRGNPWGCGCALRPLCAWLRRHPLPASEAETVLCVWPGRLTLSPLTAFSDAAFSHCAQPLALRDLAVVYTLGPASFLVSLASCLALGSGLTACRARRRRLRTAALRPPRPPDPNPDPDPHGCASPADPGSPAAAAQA

With `O=C(O)Cc1ccc([N+](=O)[O-])cc1`, the fold change is 0.849 (inactive) in [1] (setting [12]) and 0.69 in assay [1] (setting [13]). The cell count in assay [1] (setting [14]) worked out at 8560; in assay [1] (setting [15]), 10100. The z-score in [2] (setting [16]) is -0.276 (inactive); in assay [2] (setting [17]) it was -0.17; in assay [3], 0.95 (inactive). Also, the log fold change Tl+ flux is -0.0269 (inactive) in the assay on F380Y; -0.0396 (inactive) with F380Y/beta1; -0.012 (inactive) in the assay with F380Y/beta2Delta; -0.00207 (inactive) with F380Y/beta4; -0.0215 (inactive) in assay [4]; -0.0145 (inactive) in the assay on R275C. For the same molecule, the log fold change Tl+ flux in the assay on R275C/beta1 is -0.00497 (inactive); with R275C/beta2Delta, 0.00238 (inactive); in the assay on R275C/beta4, -0.00439 (inactive); in the assay with R275C/Slo1WT/beta2 it was 0.0202 (inactive).

A word on the viability: it is a read-out of living cells in per cent, often relative to untreated cells. As a reminder, the inhibition is the relative decrease from the control value, in per cent. On to `O=c1c(O[C@@H]2O[C@H](CO)[C@@H](O)[C@H](O)[C@H]2O)c(-c2ccc(O)c(O)c2)oc2cc(O)cc(O)c12`, for which, in assay [5], the parasite load remaining is 52.7% (inactive). Moreover, the viability in assay [5] was determined as 69.6%. Also, the fluorescence ratio in [6] is 0.86 (inactive); in [9], 0.99 (inactive). For the same molecule, the figures for the inhibition in [7] and in [8] were 2.77% (inactive) and 12.2% (inactive), respectively. The z-score in assay [10] is -0.152 (inactive). In [11], the mean signal is 249 (inactive). In addition, the log fold change Tl+ flux was -0.0619 (inactive) in the assay on F380Y; 0.0645 (inactive) in the assay on F380Y/beta1; -0.0137 (inactive) in the assay on F380Y/beta2Delta; -0.0759 (inactive) with F380Y/beta4; 0.0381 (inactive) in [4]; 0.0103 (inactive) with R275C. Also, the log fold change Tl+ flux with R275C/beta1 is 0.0316 (inactive); in the assay on R275C/beta2Delta, 0.0226 (inactive); in the assay on R275C/beta4, 0.0307 (inactive); in the assay with R275C/Slo1WT/beta2, -0.0065 (inactive).

With `C=C1/C(=C\C=C2/CCC[C@]3(C)[C@@H]([C@H](C)/C=C/[C@@H](O)C4CC4)CC[C@@H]23)C[C@@H](O)C[C@@H]1O`, the parasite load remaining in assay [5] was 78.1% (inactive) and 40.9% (inactive). Further, in [5], the viability was 69.5% and 101%. Besides, the fluorescence ratio was 0.98 (inactive) in assay [6] and 0.97 (inactive) in assay [9]. The inhibition in assay [7] is -1.98% (inactive); in assay [8] it was 2.98% (inactive). For the same molecule, the fold change in assay [1] (setting [12]) is 1.11 (inactive) and 0.946 (inactive); in assay [1] (setting [13]), 1.34 and 1.48. Besides, the cell count is 6690 and 9180 in assay [1] (setting [14]); 6000 and 9710 in assay [1] (setting [15]). For the same molecule, the z-score was 0.67 (inactive) and -0.148 (inactive) in assay [2] (setting [16]); -0.0393 and -0.0428 in [2] (setting [17]); -0.655 (inactive) and -0.545 (inactive) in assay [3]. For the same molecule, the log fold change Tl+ flux in the assay on F380Y is 0.0327 (inactive); in the assay with F380Y/beta1, 0.217 (active); with F380Y/beta2Delta, 0.0454 (inactive); in the assay on F380Y/beta4, 0.0579 (inactive); in assay [4], 0.0831 (inactive); in the assay on R275C, -0.0334 (inactive). The log fold change Tl+ flux in the assay with R275C/beta1 is 0.143 (active); in the assay on R275C/beta2Delta, -0.0353 (inactive); with R275C/beta4 it was 0.0276 (inactive); in the assay on R275C/Slo1WT/beta2, 0.00965 (inactive).

As to `CCCc1nc(C(C)(C)O)c(C(=O)O)n1Cc1ccc(-c2ccccc2-c2nn[nH]n2)cc1`, the parasite load remaining in [5] is 103% (inactive). The viability in assay [5] worked out at 69%. Moreover, the results for the fluorescence ratio in assay [6] and in assay [9] were 1.02 (inactive) and 0.93 (inactive), respectively. In addition, the inhibition in assay [7] is 1.19% (inactive); in [8] it was -0.1% (inactive). Also, the fold change was 0.897 (inactive) and 0.859 (inactive) in assay [1] (setting [12]); 2.28 and 0.39 in assay [1] (setting [13]). Besides, the cell count was 9480 and 8420 in assay [1] (setting [14]); 10600 and 9810 in assay [1] (setting [15]). Also, the z-score in assay [2] (setting [16]) is 0.347 (inactive); in assay [2] (setting [17]), -0.184; in assay [3], 0.54 (inactive) and -0.09 (inactive). For the same molecule, the log fold change Tl+ flux is -0.0187 (inactive) in the assay with F380Y; 0.00703 (inactive) with F380Y/beta1; 0.0323 (inactive) in the assay with F380Y/beta2Delta; -0.0244 (inactive) with F380Y/beta4; 0.0466 (inactive) in assay [4]; 0.0686 (inactive) in the assay on R275C. Besides, the log fold change Tl+ flux was 0.00561 (inactive) in the assay on R275C/beta1, 0.0191 (inactive) with R275C/beta2Delta, -0.0131 (inactive) in the assay with R275C/beta4 and -0.0157 (inactive) in the assay with R275C/Slo1WT/beta2.

Values taken from PubChem BioAssay.
